PubChem BioAssay (NCATS)
Values joined by “and” are separate entries in the source; they are usually repeats but may differ in a detail not shown here. Equal values may be shown once. Records with an inconclusive call do not appear. Active and inactive are the calls of the source. Unless noted, calls follow the shape of the dose curve; as a rule, active = well fitted curve in the direction sought with a large enough effect; inconclusive = small, poorly fitted or top-dose-only effect, or another doubt; inactive = no such curve, though single readings can be large; an effect the other way counts as inactive or inconclusive.

Key:
[1] = Stat Signaling Pathway (AID 446; active = well fitted curve in either direction with a large enough effect, not every such curve was filed as active;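 also: ME-180 cervical cancer cells given 40 pM IL-6 alongside compound; SIE-controlled beta-lactamase reporter measured as 460/530 nm FRET emission ratio; % is scaled to controls: 0 for no effect and ±100 for the full control effect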)
Summary of the method: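 Emission at 460 and 530 nm (excitation 405 nm) reports SIE-controlled beta-lactamase in ME-180 cells. Cells received compound with 40 pM IL-6 for 5 hrs at 37 C; data scaled between 300 pM IL-6 and 125 nM JAK-inhibitor controls.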

[2] = biological target: 3',5'-cyclic-AMP phosphodiesterase 4B (Homo sapiens) (UniProt Q07343); assay: qHTS Assay for Inhibitors of PDE-IV (AID 607; active = well fitted activation curve with a large enough effect in the main read-out, with a control signal flat, not every such curve was filed as active; also: % of control where 0% means no effect)
Summary of the method: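 The readout is membrane depolarisation from a cAMP-sensing CNG channel, detected with a potential dye at ex 535/em 590. Cells were HEK293-derived (endogenous PDE-IV) at 1000 cells/well, titrated up to 22.9 uM final.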

[3] = qHTS Assay for Lipid Storage Modulators (AID 1519; calls by dose curve; as to activity change, negative = inhibition: % is scaled to controls: 0 for no effect and ±100 for the full control effect); details: Drosophila S3 cells, BODIPY lipid droplet/cell ratio, laser cytometry, cells loaded with oleic acid
Summary of the method: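 Cells seeded at 5,000 per well were treated with compounds over a concentration series and loaded with oleic acid (400 uM, as added). Lipid droplet fluorescence (488 nm excitation, 500-530 nm channel) was read by laser-scanning cytometry and normalized to 20 uM Triacsin C.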

[4] = biological target: Ubiquitin carboxyl-terminal hydrolase 1 (Homo sapiens) (UniProt O94782); assay: Inhibitors of USP1/UAF1: Pilot qHTS (AID 504865); also: nearly all actives have a fitted effect of over 35% in size; also: potency is read from the fitted curve at half-maximal effect;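 as to activity change, negative = inhibition: rhodamine fluorescence freed from ubiquitin-rhodamine substrate followed over time; top concentration of the series differs between compounds; % is scaled to controls: 0 for no effect and ±100 for the full control effect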
Summary of the method: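 Enzyme-free wells gave the negative control, while test wells held 1nM USP1/UAF1 preincubated with compound for 15 min at room temperature. Ub-Rho at 150nM final started the reaction, and fluorescence at 480/540 nm was recorded kinetically.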

[5] = biological target: Glucocorticoid receptor (Homo sapiens) (UniProt P04150); assay: GR-GFP Redistribution (AID 450;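 active = compounds whose dose series gives a full or clear partial fitted curve of increased nuclear translocation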; also: potency is read from the fitted curve at half-maximal effect); details: U2OS GR-GFP nuclear translocation, laser cytometry, 2 h
[6] = biological target: Glucocorticoid receptor (Homo sapiens) (UniProt P04150); assay: GR-EFC Redistribution (AID 451; calls by dose curve; also: potency is read from the fitted curve at half-maximal effect); details: CHO-K1 GR-EFC translocation, beta-gal luminescence, 2 h
Summary of the method: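 CHO-K1 cells expressing nuclear EA and GR-ED fragments of b-gal; compounds titrated up to 46 uM final, 2 h at 37 C. GR nuclear translocation read as complemented b-gal luminescence after 1 h RT detection.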

[7] = biological target: Mitogen-activated protein kinase 10 (Mus musculus) (UniProt Q61831); assay: JNK3 AlphaScreen Assay (AID 530; active = well fitted curve in either direction with a large enough effect, not every such curve was filed as active;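 also: kinase came from lysate of stimulated human HepG2 cells; signal reports phosphorylation of biotinylated GST-cJun 1-79 at Ser73 with 10 µM ATP; % is scaled to controls: 0 for no effect and ±100 for the full control effect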)
Summary of the method: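 HepG2 lysate (IL-1b/TNFa pre-activated) + biotin-GST-cJun 1-79 + anti-pSer73 cJun; cpd titration, 15 min RT; ATP 10 uM start; Tris pH 7.6, MgCl2, DTT, vanadate; beads in EDTA buffer; AlphaScreen.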

[8] = S16 Schwann cell viability assay (CellTiter-Glo assay) (AID 624031);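 also: native untransfected S16 rat Schwann cells; cellular ATP luminescence as a viability measure; plate controls were DMSO-treated cells for no effect and cell-free wells for full effect; nearly all actives have a fitted effect of over 70% in size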
Summary of the method: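 Following overnight culture in 10% FBS DMEM, parental S16 rat Schwann cells are dosed for 24 h at 37 °C. Viability is read as CellTiter-Glo luminescence and expressed as % activity relative to DMSO (0%) and no-cell wells.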

[9] = qHTS profiling for inhibitors of Plasmodium falciparum proliferation (AID 504749);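 also: 0% = DMSO vehicle and full inhibition = artemisinin control; nearly all actives have a fitted effect of over 60% in size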; details: P. falciparum in erythrocytes, SYBR Green DNA, 72 h, at 12.8 µM (top of the series)
Summary of the method: (§1)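 SYBR Green fluorescence (ex 485 nm, em 535 nm) reports parasite DNA after 72 h compound exposure of infected red cells at 0.3% parasitemia, 2.5% hematocrit; signal normalized to 0.29 uM artemisinin and vehicle wells.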

CP192 = assay: as above; details: P. falciparum in erythrocytes, SYBR Green DNA, 72 h; series mostly up to 12.8 µM
Summary of the method: as §1

CP201 = assay: as above; details: P. falciparum in erythrocytes, SYBR Green DNA, 72 h; series mostly up to 12.8 µM
Summary of the method: as §1

CP262 = assay: as above; details: P. falciparum in erythrocytes, SYBR Green DNA, 72 h; series mostly up to 12.8 µM
Summary of the method: as §1

CP269 = assay: as above; details: P. falciparum in erythrocytes, SYBR Green DNA, 72 h; series mostly up to 12.8 µM
Summary of the method: as §1

CP305 = assay: as above; details: P. falciparum in erythrocytes, SYBR Green DNA, 72 h; series mostly up to 12.8 µM
Summary of the method: as §1

CP315 = assay: as above; details: P. falciparum in erythrocytes, SYBR Green DNA, 72 h; series mostly up to 12.8 µM
Summary of the method: as §1

CP325 = assay: as above; details: P. falciparum in erythrocytes, SYBR Green DNA, 72 h; series mostly up to 12.8 µM
Summary of the method: as §1

CP329 = assay: as above; details: P. falciparum in erythrocytes, SYBR Green DNA, 72 h; series mostly up to 12.8 µM
Summary of the method: as §1

FAB9 = assay: as above; details: P. falciparum in erythrocytes, SYBR Green DNA, 72 h; series mostly up to 12.8 µM
Summary of the method: as §1

JCK = assay: as above; details: P. falciparum in erythrocytes, SYBR Green DNA, 72 h; series mostly up to 12.8 µM
Summary of the method: as §1

PC49 = assay: as above; details: P. falciparum in erythrocytes, SYBR Green DNA, 72 h; series mostly up to 12.8 µM
Summary of the method: as §1

[10] = measured here: cell count channel max response
[11] = measured here: lipid channel max response

Chain of Ubiquitin carboxyl-terminal hydrolase 1 (Homo sapiens) (O94782 whole entry, looked up): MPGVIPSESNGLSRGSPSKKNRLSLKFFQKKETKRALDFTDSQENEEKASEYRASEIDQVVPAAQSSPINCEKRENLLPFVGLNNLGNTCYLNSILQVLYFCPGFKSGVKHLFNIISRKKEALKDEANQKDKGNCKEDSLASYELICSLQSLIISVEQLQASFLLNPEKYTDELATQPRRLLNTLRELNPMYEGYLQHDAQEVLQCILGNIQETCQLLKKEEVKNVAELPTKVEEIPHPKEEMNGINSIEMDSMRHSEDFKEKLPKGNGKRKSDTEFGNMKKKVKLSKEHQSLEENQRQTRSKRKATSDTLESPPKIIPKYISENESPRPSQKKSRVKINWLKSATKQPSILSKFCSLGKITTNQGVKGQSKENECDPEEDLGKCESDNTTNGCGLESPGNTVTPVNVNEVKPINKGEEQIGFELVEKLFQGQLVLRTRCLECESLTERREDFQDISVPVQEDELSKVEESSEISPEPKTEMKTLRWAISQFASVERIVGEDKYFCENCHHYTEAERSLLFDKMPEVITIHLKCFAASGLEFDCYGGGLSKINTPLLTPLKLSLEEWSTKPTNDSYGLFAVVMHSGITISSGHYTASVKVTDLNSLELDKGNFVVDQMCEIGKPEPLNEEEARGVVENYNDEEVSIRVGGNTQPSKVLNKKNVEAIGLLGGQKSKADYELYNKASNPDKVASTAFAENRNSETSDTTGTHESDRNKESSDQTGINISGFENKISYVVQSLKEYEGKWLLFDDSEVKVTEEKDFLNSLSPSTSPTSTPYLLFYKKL
Chain of 3',5'-cyclic-AMP phosphodiesterase 4B (Homo sapiens) (Q07343 whole entry, looked up): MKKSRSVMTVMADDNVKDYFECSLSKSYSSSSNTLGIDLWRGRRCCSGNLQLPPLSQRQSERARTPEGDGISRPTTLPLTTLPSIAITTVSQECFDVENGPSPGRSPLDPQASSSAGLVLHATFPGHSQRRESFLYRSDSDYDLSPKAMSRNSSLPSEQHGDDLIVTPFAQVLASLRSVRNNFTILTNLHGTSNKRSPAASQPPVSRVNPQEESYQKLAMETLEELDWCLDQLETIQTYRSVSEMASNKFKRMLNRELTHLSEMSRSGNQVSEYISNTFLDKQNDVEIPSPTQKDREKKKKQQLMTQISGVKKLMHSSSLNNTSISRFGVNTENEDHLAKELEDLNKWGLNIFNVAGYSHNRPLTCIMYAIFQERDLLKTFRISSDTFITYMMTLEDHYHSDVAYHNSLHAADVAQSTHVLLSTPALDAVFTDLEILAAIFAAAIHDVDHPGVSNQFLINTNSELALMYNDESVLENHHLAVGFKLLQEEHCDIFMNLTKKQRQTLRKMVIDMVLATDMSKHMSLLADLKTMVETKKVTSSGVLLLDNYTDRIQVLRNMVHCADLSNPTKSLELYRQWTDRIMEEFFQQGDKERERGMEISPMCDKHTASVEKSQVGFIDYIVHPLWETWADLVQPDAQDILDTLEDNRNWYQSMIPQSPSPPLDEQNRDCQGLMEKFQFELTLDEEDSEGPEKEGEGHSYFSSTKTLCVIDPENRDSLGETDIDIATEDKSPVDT
Chain of Glucocorticoid receptor (Homo sapiens) (P04150 whole entry, looked up, the tested form may be a part): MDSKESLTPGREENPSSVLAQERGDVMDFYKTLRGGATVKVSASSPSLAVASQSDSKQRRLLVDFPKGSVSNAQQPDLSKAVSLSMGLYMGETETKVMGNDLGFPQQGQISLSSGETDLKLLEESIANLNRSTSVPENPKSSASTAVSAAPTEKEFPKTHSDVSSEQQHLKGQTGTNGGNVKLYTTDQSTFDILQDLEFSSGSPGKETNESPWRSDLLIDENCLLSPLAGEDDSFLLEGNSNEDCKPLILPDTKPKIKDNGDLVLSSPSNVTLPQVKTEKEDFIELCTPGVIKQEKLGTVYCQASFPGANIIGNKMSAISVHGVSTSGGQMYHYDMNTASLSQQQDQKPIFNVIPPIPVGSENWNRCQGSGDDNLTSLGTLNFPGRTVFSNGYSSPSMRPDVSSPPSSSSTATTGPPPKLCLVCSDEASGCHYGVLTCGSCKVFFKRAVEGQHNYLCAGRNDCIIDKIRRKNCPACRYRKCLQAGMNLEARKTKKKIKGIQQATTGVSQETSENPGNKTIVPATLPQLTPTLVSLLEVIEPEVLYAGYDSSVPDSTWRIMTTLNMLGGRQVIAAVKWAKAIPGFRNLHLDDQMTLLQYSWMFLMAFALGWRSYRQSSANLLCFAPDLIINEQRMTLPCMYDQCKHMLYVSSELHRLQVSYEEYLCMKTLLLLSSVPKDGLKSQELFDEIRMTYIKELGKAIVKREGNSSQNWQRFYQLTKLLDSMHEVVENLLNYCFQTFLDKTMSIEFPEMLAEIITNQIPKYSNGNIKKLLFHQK

CC1(C)S[C@@H]2[C@H](NC(=O)C(N)c3ccccc3)C(=O)N2[C@H]1C(=O)O (some centres not stated)
8.14%: max response [3, 10]
6.97%: max response [3, 11]
inactive: outcome [1] | outcome [2] | activity change, negative = inhibition ([3]; at 25.7 µM (top of the series)) -0.37% | Potency [4]

O=C1C=CC(=O)c2c1ccc1c2ccc2ccccc21
-3.16%: max response [3, 11]
inactive: Potency [5] > 20.6 µM | Potency [6] > 20.6 µM | Potency [7] | outcome [2] | activity change, negative = inhibition ([3]; at 25.7 µM (top of the series)) -0.997%
-0.715%: max response [3, 10]

CC(=O)[C@@H]1CC[C@@H]2[C@@H]3C[C@H](C)C4=CC(=O)CC[C@@]4(C)[C@H]3[C@H](O)C[C@]21C
-15.5%: max response [3, 11]
-5.95%: max response [3, 10]
active: Potency [5] 0.0015 µM
inactive: outcome [1] | Potency [7] | outcome [2] | activity change, negative = inhibition ([3]; at 25.7 µM (top of the series)) -5.46% | Potency [4] | outcome [8] | activity, negative = inhibition ([9]; parasite line A) 0.756% | activity, negative = inhibition ([9]; parasite line B) -6.03% | Potency (CP192) | Potency (CP201) | Potency (CP262) | Potency (CP269) | Potency (CP305) | Potency (CP315) | Potency (CP325) | Potency (CP329) | Potency (FAB9) | Potency (JCK) | Potency (PC49)

CCN(CC)[C@@H](C)CN1c2ccccc2Sc2ccccc21
-2.62%: max response [3, 10]
inactive: outcome [1] | Potency [5] > 20.6 µM | Potency [6] > 20.6 µM | Potency [7] | outcome [2] | activity change, negative = inhibition ([3]; at 25.7 µM (top of the series)) 0.633% | Potency [4] | outcome [8] | activity, negative = inhibition ([9]; parasite line B) -12.9% | Potency (CP192) | Potency (CP262) | Potency (CP269) | Potency (CP305) | Potency (CP315) | Potency (CP325) | Potency (CP329) | Potency (FAB9) | Potency (JCK) | Potency (PC49)
-2.65%: max response [3, 11]

C#C[C@@]1(O)CC[C@@H]2[C@@H]3CCC4=CC(=O)CC[C@@H]4[C@H]3CC[C@]21CC
active: Potency [5] 0.0832 µM
inactive: outcome [1] | Potency [6] > 20.6 µM | Potency [7] | outcome [2] | activity change, negative = inhibition ([3]; at 25.7 µM (top of the series)) -1.97% | Potency [4]
-10.3%: max response [3, 10]
-10.4%: max response [3, 11]

O=C(O)[C@@H]1[C@@H]2C[C@H]3c4[nH]c5ccccc5c4CCN3C[C@@H]2CC[C@@H]1O
active: Potency [4] 28.2 µM
-6.11%: max response [3, 11]
-6.3%: max response [3, 10]
inactive: outcome [1] | Potency [5] > 20.6 µM and > 46 µM | Potency [6] > 20.6 µM and > 46 µM | Potency [7] | outcome [2] | activity change, negative = inhibition ([3]; at 25.7 µM (top of the series)) 0.95% | outcome [8] | Potency (CP305) | Potency (JCK) | Potency (PC49)

FC(F)(F)c1ccccc1-c1ccc2ncnc(NC3CCNCC3)c2c1
inactive: outcome [1] | Potency [5] > 46 µM | Potency [6] > 46 µM | Potency [7] | outcome [2] | activity change, negative = inhibition ([3]; at 57.5 µM (top of the series)) -0.848% | Potency [4]
8.99%: max response [3, 10]
6.31%: max response [3, 11]

C[C@@H]1O[C@H](O[C@@H]2[C@H](C)O[C@H](O[C@@H]3[C@H](C)O[C@H](O[C@H]4CC[C@]5(C)[C@@H](CC[C@@H]6[C@H]5C[C@@H](O)[C@]5(C)[C@@H](C7=CC(=O)OC7)CC[C@]65O)C4)C[C@@H]3O)C[C@@H]2O)C[C@H](O)[C@@H]1O
inactive: Potency [5] > 20.6 µM | Potency [6] > 20.6 µM | Potency [7] | outcome [2] | activity change, negative = inhibition ([3]; at 25.7 µM (top of the series)) 0.916%
1.22%: max response [3, 11]
2.04%: max response [3, 10]

O[C@@](CCN1CCCCC1)(c1ccccc1)[C@@H]1C[C@H]2C=C[C@@H]1C2
-2.67%: max response [3, 11]
inactive: outcome [1] | Potency [5] > 20.6 µM | Potency [6] > 20.6 µM | Potency [7] | activity change, negative = inhibition ([3]; at 25.7 µM (top of the series)) 1.83% | Potency [4]
-4.18%: max response [3, 10]

C[C@@H]1C[C@H](OC(=O)c2ccccc2O)CC(C)(C)C1
-8.27%: max response [3, 10]
-10.7%: max response [3, 11]
inactive: outcome [1] | Potency [5] > 20.6 µM | Potency [6] > 20.6 µM | Potency [7] | outcome [2] | activity change, negative = inhibition ([3]; at 25.7 µM (top of the series)) -2.75% | Potency [4]

O=C(OC[C@@H](O)CO)c1ccccc1Nc1ccnc2cc(Cl)ccc12
inactive: outcome [1] | Potency [7] | outcome [2] | activity change, negative = inhibition ([3]; at 25.7 µM (top of the series)) -2.54% | outcome [8] | activity, negative = inhibition ([9]; parasite line A) -14.6% | activity, negative = inhibition ([9]; parasite line B) -22.4% | Potency (CP192) | Potency (CP201) | Potency (CP262) | Potency (CP269) | Potency (CP305) | Potency (CP315) | Potency (CP325) | Potency (CP329) | Potency (FAB9) | Potency (JCK) | Potency (PC49)
3.2%: max response [3, 11]
9.55%: max response [3, 10]

CC(=O)N[C@H]1[C@@H](O[C@@H](C)C(=O)O)[C@H](O)[C@H](CO)O[C@@H]1O
inactive: outcome [1] | Potency [5] > 20.6 µM | Potency [6] > 20.6 µM | Potency [7] | outcome [2] | activity change, negative = inhibition ([3]; at 25.7 µM (top of the series)) -1.67% | Potency [4]
7.96%: max response [3, 10]
4.82%: max response [3, 11]

C[C@@H](Cc1cccc(C(F)(F)F)c1)NCCOC(=O)c1ccccc1
-18.4%: max response [3, 11]
-19.2%: max response [3, 10]
inactive: outcome [1] | Potency [5] > 20.6 µM | Potency [6] > 20.6 µM | Potency [7] | activity change, negative = inhibition ([3]; at 25.7 µM (top of the series)) -1.81% | Potency [4]

COc1cccc(-c2nc(NCCc3c[nH]c4ccc(OC)cc34)c3ccccc3n2)c1
-5.2%: max response [3, 11]
-17.7%: max response [3, 10]
inactive: Potency [5] > 46 µM | Potency [6] > 46 µM | Potency [7] | activity change, negative = inhibition ([3]; at 57.5 µM (top of the series)) 5.14%

CC[C@H](C)C(=O)O[C@@H]1C[C@H](C)C=C2C=C[C@H](C)[C@@H](CC[C@H]3C[C@@H](O)CC(=O)O3)[C@H]21
-8.58%: max response [3, 11]
inactive: outcome [1] | Potency [5] > 20.6 µM | Potency [6] > 20.6 µM | Potency [7] | outcome [2] | activity change, negative = inhibition ([3]; at 25.7 µM (top of the series)) -5.83% | Potency [4]
-1.87%: max response [3, 10]

O=C(O)[C@@H](O)[C@@H](O)[C@@H](O[C@H]1O[C@@H](CO)[C@@H](O)[C@@H](O)[C@@H]1O)[C@@H](O)CO
10.3%: max response [3, 11]
12.1%: max response [3, 10]
inactive: outcome [1] | Potency [5] > 20.6 µM | Potency [6] > 20.6 µM | Potency [7] | outcome [2] | activity change, negative = inhibition ([3]; at 25.7 µM (top of the series)) -0.529% | Potency [4]
